# The whole screen tested about 94,000 compounds, of which about 6,200 (6.6%) were called active. Roughly 31% stayed inconclusive and do not appear here. The call rests on the fitted dose curve; in most records, active means well fitted inhibition curve with a large enough effect; inconclusive means small, poorly fitted or top-dose-only effect; inactive means flat fitted curve, though single readings scatter. What follows is part of a selection rich in actives, with near analogues and random picks from the rest. Where a call stands in place of a potency, no number is given.
# Assay: Cytotoxic Profiling in HEK 293 Cell Line of Diverse Libraries Using Quantitative High-Throughput Screening; further: nearly all actives have a fitted effect of over 60% in size
# Settings: HEK 293 viability, ATP luminescence (CellTiter-Glo), 48-72 h; series mostly up to 115 µM
# Text: Cell-based phenotypic screening is a commonly used approach to discover biological pathways, novel drug targets, chemical probes and high-quality hit-to-lead molecules. Many hits identified from high-throughput screening campaign are ruled out through a series of follow-up potency, selectivity/specificity, and cytotoxicity assays. Prioritization of molecules with little or no cytotoxicity for a more in-depth downstream evaluation influence the future direction of projects, so cytotoxicity profiling of the screening libraries at early stage is essential for increasing the likelihood of candidate success. In this study, we analyzed results from a cell-based cytotoxicity screening campaign, comprising nearly 10,000 compounds in NCATS annotated libraries, and over 100,000 compounds in a diversity library, evaluated in four normal cell lines (HEK 293, NIH 3T3, CRL-7250 and HaCat) and a cancer cell line (KB 3-1, a HeLa subline) with overall screening outcomes, hit rates, pan-activity and selectivity. For the annotated library, we also examined the primary targets and mechanistic pathways regularly associated with cell death. To our knowledge, this is the first study to use high-throughput screening to profile large libraries for cytotoxicity assessment in both normal and cancer cell lines. In summary, the results generated here constitutes a valuable resource for the scientific community and provides insight on identifying cytotoxic compounds with particular mechanisms of action, and prioritizing compounds with suitable cytotoxicity profile for further evaluation.
# HEK 293 cells were seeded into white 1536-well plates using a Multidrop Combi peristaltic dispenser (ThermoFisher, Waltham, MA) at a density of 250 cells/well in 5 uL of medium respectively. A pintool (Kalypsys) was used to transfer 23 nL of compound solution to the 1536-well assay plates. After 48 or 72 hr incubation at 37 degree Celsius, 5% CO2 and 95% humidity, 2.5 uL of CellTiter-Glo (Promega) was dispensed into each well using a dispenser (Aspect Automation, St. Paul, MN) with solenoid valves (Lee Valves, Westbrook CT). Plates were left at room temperature for 10 min before imaging the ATP-coupled luminescence using a ViewLux microplate imager (PerkinElmer, Waltham, MA).
# Potency means the concentration at half of the fitted maximal effect.
row,Structure (SMILES),Potency
1,O=C1NCc2ccccc2CC12CCCN(Cc1ccc(F)cc1O)C2 (stereo not drawn),inactive
2,COCC1CN(C2CCC2)CC12CCN(C(=O)C1CCN(C(C)=O)CC1)CC2 (stereo not drawn),inactive
3,O=C(NC1CCCN(c2cc(-c3ccc(Cl)cc3)[nH]n2)C1)c1ccncc1 (stereo not drawn),39.8 µM (active)
4,COc1cccc(-c2cccc(C(=O)N3CCCC3C(=O)NCC3CC3)c2)c1 (stereo not drawn),inactive
5,COc1ccccc1CN1CCc2nc(C(C)C)nc(-c3ccc(O)cc3)c2C1,inactive
6,CCCN(CC1CCOC1)S(=O)(=O)c1ccc(C(F)(F)F)cc1 (stereo not drawn),inactive
7,CCC(CC)C(=O)N[C@H]1C[C@@H](Cc2cc(COc3ccccc3)on2)C1(C)C,31.6 µM (active)
8,CCCNC(=O)CCC1CCN(C(=O)c2ccc(C)cc2)CC1,inactive
9,CN1C[C@H](NCc2nccn2C)CCC[C@@H](C(=O)NC2CC2)CC1=O,inactive
10,Cn1ncc2c(C(=O)NCc3ccc4c(c3)OCO4)cc(-c3ccc(Cl)nc3)nc21,inactive
11,COc1ccc(CNC(=O)[C@@H]2Cc3cn(Cc4ccncc4)c4cccc(c34)[C@H](CC(C)C)N2)cc1,39.8 µM (active)
12,COc1ccccc1C(=O)N1CCC2(C1)C(=NC1CCCC1)NC(=O)N2c1cccnc1 (stereo not drawn),inactive
13,COc1ccc(CN2C[C@H]3CN(Cc4ccc(NC(C)=O)cc4)CCN3C2=O)cc1,89.1 µM (active)
14,Cc1nccn1CC(=O)NCC1CCN(c2cc(-c3ccccc3)[nH]n2)CC1,inactive
15,O=C(NC1CCCCC1)C1CN(C(=O)c2ccccc2F)CC12CCOCC2 (stereo not drawn),inactive
16,Cc1ccc(C(=O)N2CCCC(C(=O)NCc3ccccc3)CCNC(=O)CC2)s1 (stereo not drawn),inactive
17,CC1(c2ccccc2)N(Cc2ccccc2)C(=O)OC12CCN(c1ccncc1)CC2 (stereo not drawn),89.1 µM (active)
18,O=C(c1ccoc1)N1CCCN(C(=O)C2COc3ccccc3C2)CC1 (stereo not drawn),inactive
19,COc1cc2c(cc1OC)C(CNC(=O)c1ccc(Cl)cc1)N(C(=O)Nc1ccccc1)CC2 (stereo not drawn),inactive
20,O=C1N[C@H](CC(=O)N2CCN(Cc3ccccc3)CC2)C(=O)Nc2ccccc21,inactive
21,O=C(c1cccc(F)c1)N1CCCC(c2nccn2Cc2cscn2)C1 (stereo not drawn),inactive
22,CSc1ccc(CNC(=O)c2noc(-c3ccc(C)cc3)n2)cc1,inactive
23,O=C1CC(c2ccccc2)N(Cc2ccncc2)CCCN(C(=O)COc2ccccc2)CCN1 (stereo not drawn),inactive
24,COCCc1noc(Cc2c(C)nn(-c3ccccc3)c2C)n1,inactive
25,COCCCNC(=O)N1CCC(Cc2noc(-c3ccncc3)n2)C1 (stereo not drawn),inactive

row,Structure (SMILES),Potency
1,COc1ccc(OCc2nc(C)c(CCO)c(=O)n2CC(=O)NCc2ccc(F)cc2)cc1,inactive
2,O=C(Cc1ccc(F)cc1)N1CCOCC2(CN(Cc3ccccc3)C2)C1,39.8 µM (active)
3,O=C(NCc1ccc(C(F)(F)F)cc1)c1ccc2nnc(-c3ccc(C(F)(F)F)cc3)n2c1,35.5 µM (active)
4,CN1C(=O)CC[C@]2(C(=O)NCc3ccc4c(c3)OCO4)CCCC[C@@H]12,inactive
5,Cc1cc(C)n(C2CN(c3cc(C4CC(O)C4)nc(C)n3)C2)n1 (stereo not drawn),inactive
6,NC(=O)[C@H](Cc1cccs1)NC(=O)[C@@H]1C[C@@H](NC(=O)c2cnccn2)CCN1C(=O)COCC(=O)O,inactive
7,O=C(c1ccccc1Cl)N1CCN(C(=O)c2nc3cccnc3n(Cc3ccccc3)c2=O)CC1,inactive
8,Cc1cnc(-c2cccnc2)n1C1CCN(S(=O)(=O)c2cccc(F)c2)CC1,inactive
9,Cc1ccncc1C(=O)N1[C@@H]2CC[C@H]1CC(NC(=O)c1ccc(F)cc1)C2 (stereo partly drawn),inactive
10,Cc1cnc(C(=O)NC2C[C@H]3CC[C@@H](C2)N3C(=O)c2cc(C)n(C)n2)cn1 (stereo partly drawn),inactive
11,CC(=O)N1CCC(Cc2ccc(C(=O)NC3CC3)cc2)CC1,inactive
12,Cc1cccc(-c2cccc(NC(=O)C3CCCN(C(=O)CC(F)(F)F)C3)c2)c1 (stereo not drawn),31.6 µM (active)
13,CC(=O)Nc1ccc(-c2c(-c3ccc4c(c3)OCO4)nn(-c3cc(C)ccc3C)c2OC(C)=O)cc1,39.8 µM (active)
14,CCn1ccc(C(=O)N2CCCC(c3noc(COC)n3)C2)n1 (stereo not drawn),inactive
15,COCCNC(=O)C1COC2(CCN(C(=O)c3ccc(F)cc3)CC2)N1C(=O)c1ccccc1C (stereo not drawn),inactive
16,CCC(CC)C(=O)N1CCC(N2CCCC(C(=O)NCc3ccccc3)C2)CC1 (stereo not drawn),inactive
17,O=C(c1ccc(F)cc1)N1CCN(C(=O)c2nc3cccnc3n(C3CCCC3)c2=O)CC1,inactive
18,COC(=O)[C@H](Cc1ccc(OC)cc1)NC(=O)[C@H]1CN(C(=O)c2cccnc2)CCN1C(=O)NC1CCCCC1,inactive
19,COc1ccccc1-c1nnc2ccc(C(=O)NC3CC3)cn12,inactive
20,COc1cccc(CN2CCN(C(=O)c3cnc4ccccn4c3=O)CC2=O)c1,inactive
21,NC(=O)[C@@H](Cc1ccccc1)NC(=O)[C@@]1(O)C[C@@H](O)[C@H](O)[C@@H](NC(=O)Nc2ccc(OC(F)(F)F)cc2)C1,inactive
22,Cc1ccccc1NC(=O)CN1C(=O)NC(c2ccccc2Cl)C2=C1COC2=O (stereo not drawn),inactive
23,CCOc1cc(=O)n2c(c1C(=O)NCc1cccc(Cl)c1)CCCC2,inactive
24,CCNC(=O)c1noc(-c2ccc[nH]c2=O)n1,inactive
25,Cn1cnc(S(=O)(=O)N2CCC(c3noc(-c4ccccc4)n3)C2)c1 (stereo not drawn),inactive

row,Structure (SMILES),Potency
1,CC(C)CN1CCN(C2CCOC3(CCN(S(=O)(=O)c4cccs4)CC3)C2)CC1 (stereo not drawn),inactive
2,COc1ccccc1-n1c(=O)c(C(=O)N2CCN(Cc3ccccc3)CC2)nc2cccnc21,inactive
3,Fc1ccc(Nc2nc(-c3ccccc3F)no2)cc1,39.8 µM (active)
4,CC(=O)N1CCN(c2cc(-c3noc([C@@H]4CCCN4Cc4ccccc4)n3)ccn2)CC1,70.8 µM (active)
5,CC(C)OCCCNC(=O)c1cc(-c2ccc(C(F)(F)F)cc2)nc2c1cnn2C,44.7 µM (active)
6,CC1CCN(C(=O)CCNc2c(-c3ccc(F)cc3)nc3cnccn23)CC1,inactive
7,O=C(NC1CCCCC1)N1CCCCC1c1noc(COCC2CC2)n1 (stereo not drawn),inactive
8,COc1ccc(CCC(=O)N2CCCC(c3nc(-c4cccnc4)no3)CCNC(=O)CC2)cc1 (stereo not drawn),inactive
9,c1cnc2nc(C3CCCCN3)[nH]c2c1 (stereo not drawn),inactive
10,CS(=O)(=O)N1C[C@H]2CCN(C(=O)c3ccncc3F)C[C@H]21,inactive
11,CCC(c1ccccn1)N(C)C(=O)c1cc(COc2ccccc2)[nH]n1 (stereo not drawn),inactive
12,CCCCc1cc(C[C@H]2CNCC[C@H]2CC(=O)N2CCC(n3c(=O)[nH]c4ccccc43)CC2)no1,inactive
13,COc1ccc(-n2nc(C)c([C@H]3C=C[C@@H](OC(=O)Nc4cccc(F)c4)C3)c2C)cc1,20 µM (active)
14,CCOc1ccccc1C(=O)N1CCC(N2CC3CC(C2)[C@H]2CCCC(=O)N2C3)CC1 (stereo partly drawn),inactive
15,COc1ccccc1Nc1cnc2ccc(-c3ccc(OC)c(OC)c3)nn12,11.2 µM (active)
16,COc1ccccc1N1CCN(C(=O)C2CCCN(C(=O)c3ccccc3)CCC(=O)NCC2)CC1 (stereo not drawn),inactive
17,O=C(c1ccncc1)N1CCN(c2ccc(Cl)nn2)C(=O)C1,inactive
18,COc1ccccc1-c1cc(C(=O)NC2CCCCC2)c2cnn(C)c2n1,inactive
19,COCCC1(NS(C)(=O)=O)CCN(C(=O)c2ccc(C#N)cc2)CC1,inactive
20,COC(=O)c1n[nH]c2c1CN(C(=O)[C@H]1CCC[C@@H](O)C1)CC2,inactive
21,COCC(=O)N(C1CCOCC1)C1CCN(C(=O)c2cccc(OC)c2)CC1,inactive
22,O=C(NCc1ccc2c(c1)OCO2)C1CN(C2CCCCC2)C(=O)N1 (stereo not drawn),inactive
23,O=C(N1CCC(Cc2nc(-c3ccccc3)n[nH]2)C1)C1(c2ccccc2)CC1 (stereo not drawn),44.7 µM (active)
24,COc1ccc(-c2ccnc(N[C@H]3CO[C@H]4[C@@H]3OC[C@H]4OC(=O)Nc3cccc4ccccc34)n2)cc1,39.8 µM (active)
25,O=C1NCCCCCCN(Cc2ccncc2)[C@@H]2CN(C(=O)NCCc3ccccc3)CC[C@@H]12,inactive

row,Structure (SMILES),Potency
1,COc1ccc(-n2nc(-c3ccccc3)n(CC(=O)N(C)CC(C)C)c2=O)cc1,inactive
2,Cc1nn(-c2ccccc2)c2c1C(C(C)C)N(C1CN(C(=O)c3ccc(Cl)nc3)C1)C2=O (stereo not drawn),inactive
3,CCOc1ccc2c(n1)CCN(C(=O)c1nccn1C)C2,inactive
4,O=C1Nc2ccccc2CC12CCN(CC1CCCCC1)CC2,inactive
5,COc1ccc(C(=O)NCC23CCC=C2N(C)C(=O)CC3)cc1OC (stereo not drawn),inactive
6,Cc1cnc(CCNC(=O)c2cn(C)cn2)n1C1CC1,inactive
7,COc1cccc(C(=O)N2CCC(Cc3nc(-c4cnccn4)no3)CC2)c1,inactive
8,CN1CCCN(C(=O)c2ccccc2)c2ccccc21,inactive
9,COc1ccc(CN2CCC3(CC(C(C)C)=NO3)C2)cc1 (stereo not drawn),inactive
10,c1cc(CN2CCOC[C@H]2c2ncc(-c3ccncc3)[nH]2)ccn1,inactive
11,COc1ccc(-c2cccc(C(=O)NCc3cccc(Cl)c3)c2)nn1,79.4 µM (active)
12,COc1ccc(CC(=O)N2CCC(Cc3nc(C(C)C)no3)CC2)cc1Cl,inactive
13,COc1ccc(C(=O)N2CCN(Cc3ccccc3-c3ccc(C)c(Cl)c3)CC2)cc1,inactive
14,CN(Cc1ccccc1)Cc1ccc(F)cc1,inactive
15,c1ccc(-n2cnnc2CC2CCN(Cc3ccc(-c4ccn[nH]4)o3)CC2)cc1,inactive
16,CC(C)CNC(=O)C1Cn2cccc2C(=O)N1CC(C)C (stereo not drawn),inactive
17,COc1ccc(CN2CCC[C@H]2c2nc(-c3ccc(N(C)C)nc3)no2)c(O)c1,inactive
18,CN(C)C(=O)c1n[nH]c2c1CN(C(=O)c1ccccc1Br)CC2,inactive
19,Cc1nn(-c2ccccc2)c2c1C(C(C)C)N(C1CN(C(=O)c3ccccc3Cl)C1)C2=O (stereo not drawn),inactive
20,COc1ccc(C2Cn3cnc(C(=O)N4CCC(C(=O)NCc5cccc(F)c5)CC4)c3CO2)cc1 (stereo not drawn),inactive
21,Cc1cc(C)n(Cc2cc(C(=O)N3CCSCC3)n[nH]2)n1,inactive
22,O=C(NC1CCN(Cc2ccc(F)c(F)c2)CC1)c1ccc2nccn2c1,44.7 µM (active)
23,Cc1cccc(CC(=O)N2CCC(c3n[nH]c(=O)n3-c3ccccc3)CC2)c1,inactive
